# Source: PubChem BioAssay
# Shown are actives, neighbours in structure and some others; about 6.7% of the full set was active somewhere.
# BoNT A protease = inhibitors of Botulinum neurotoxin A light chain protease; multiplex microsphere protease substrate cleavage, flow cytometry; hit rate 0.17% among 360,000; inhibition, % at 10 µM; in the data active = inhibition above about 30%; inconclusive = no clear call, values can overlap the other calls; note: plate controls were buffer without enzyme for full effect and enzyme alone for no effect
# GDH-TPI counter-1 = inhibits GDH-TPI coupling enzymes, artifact for Mtb FBA screen; hit rate 1.2% among 360,000; inhibition, % at 4.8 µM; GDH-TPI coupled enzyme counterscreen, NADH absorbance; in the data active = inhibition above about 30%;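 note: 0% = DMSO wells and 100% = wells lacking the enzyme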
# Anthrax LF inh2 = inhibitors of Bacillus anthracis lethal factor protease; AID 588501; inhibition, % at 10 µM; P15917; hit rate 0.12% among 360,000; multiplex microsphere protease cleavage assay, LF; in the data active = inhibition above about 30%; inconclusive = no clear call, values can overlap the other calls; note: plate controls were buffer without enzyme for full effect and enzyme alone for no effect
# BoNT F protease = BoNT F light chain protease inhibition | Multiplex microsphere protease cleavage assay, flow cytometry | inhibition, % at 10 µM | hit rate 0.22% among 360,000 | AID 588497; in the data active = inhibition above about 35%, passing the limit was not always enough; inconclusive = no clear call, values can overlap the other calls; note: plate controls were buffer without enzyme for full effect and enzyme alone for no effect
# FBA Mtb inh = inhibitors of M. tuberculosis fructose-bisphosphate aldolase | P9WQA3 | purified M. tuberculosis FBA, fluorescence read-out | inhibition, % at 1 µM | hit rate 2.3% among 360,000 | AID 588726;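 note: 0% = vehicle and 100% = reference inhibitor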
# Target sequence (P9WQA3 whole entry, looked up): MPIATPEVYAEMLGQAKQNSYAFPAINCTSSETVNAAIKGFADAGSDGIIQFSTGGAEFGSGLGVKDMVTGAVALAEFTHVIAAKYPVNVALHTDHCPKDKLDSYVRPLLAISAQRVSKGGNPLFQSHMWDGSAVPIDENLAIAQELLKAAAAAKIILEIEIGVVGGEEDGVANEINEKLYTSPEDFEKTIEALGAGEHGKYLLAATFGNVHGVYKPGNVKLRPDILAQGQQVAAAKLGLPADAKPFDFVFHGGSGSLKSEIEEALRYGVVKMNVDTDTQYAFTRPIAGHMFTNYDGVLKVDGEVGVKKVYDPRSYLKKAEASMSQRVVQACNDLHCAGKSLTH
# Autofluor counter = flagged as autofluorescent in microsphere protease counterscreen; compound autofluorescence counterscreen, microsphere flow cytometry; hits give high values; fluorescence intensity (test concentration not listed); AID 624483; hit rate 3.1% among 360,000; in the data active = fluorescence intensity above about 16000; inconclusive = no clear call, values can overlap the other calls
# Mtb FBA inh conf = Mtb FBA inhibition, confirmed | inhibition, % at 1 µM | shares compounds with FBA Mtb inh | hit rate 78% among 5,600 | AID 651616 | purified M. tuberculosis FBA, fluorescence read-out;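 note: 0% = vehicle wells and 100% = reference inhibitor wells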
# GDH-TPI counter-2 = inhibits GDH-TPI coupling enzymes, flagging Mtb FBA hits; inhibition, % at 1 µM; hit rate 81% among 5,600; AID 652141; shares compounds with FBA Mtb inh; GDH-TPI coupled enzyme counterscreen, fluorescence; in the data active = inhibition above about 10%
# GDH-TPI dose = GDH-TPI dose response counter-screen for Mtb FBA | AID 652145 | GDH-TPI coupled enzyme assay, fluorescence, artifact counterscreen | shares compounds with FBA Mtb inh | hit rate 79% among 170 | IC50, µM; call rule not given here
# An asterisk follows results filed as active; ? = inconclusive; / = no result shown; + = active, no number. Cut-off read from the data, not from the text of the source, unless noted: active = inhibition above about 27%; inactive = the rest.
SMILES,BoNT A protease,GDH-TPI counter-1,Anthrax LF inh2,BoNT F protease,FBA Mtb inh,Autofluor counter,Mtb FBA inh conf,GDH-TPI counter-2,others
O=C(CC(=O)c1ccccc1)Nc1ccccn1,4.2,9.8,-0.6,?,2.9,3543,/,/,
COc1cc(OC)cc(-c2nnc(Nc3nc4c(F)cccc4s3)o2)c1,-0.5,27.1,-4.4,-9.9,30.3*,9081,83.8*,76.3*,
Cc1nc(Sc2ccccc2)c(C#N)cc1-c1ccccc1,-2.0,-5.8,-2.3,-14.1,2.9,12117,/,/,
Cc1ccc(-n2c(=O)c3sccc3n(CC(=O)NC3CCCC3)c2=O)cc1,-0.9,-11.1,-0.6,-3.4,-0.3,3761,/,/,
COc1cccc(CNC(=O)c2ccccc2N)c1,-1.8,5.9,-6.7,-20.6,63.3*,2137,59.5*,54.1*,
COc1ccc(N2CCN(C(=O)c3cc4ccccc4o3)CC2)cc1,-2.3,-1.1,-0.4,3.4,-3.8,6362,/,/,
Cc1ccc(C(=O)N/C(=C\c2ccc(F)cc2)C(=O)NCc2ccncc2)cc1,-2.0,0.8,-9.2,-8.2,3.4,7313,/,/,
CC(=O)Nc1ccc(CN2CCC(N3CCC(C(=O)NC4CC4)CC3)CC2)cc1,0.5,9.8,-8.0,-0.7,-3.4,4041,/,/,
O=C(N/N=C/c1c(O)n(CCc2ccc(F)cc2)c(=O)[nH]c1=O)c1ccncc1,-0.8,21.0,-4.2,-4.9,2.8,3977,/,/,
COc1ccc(-c2ccc3nnc(SCC(N)=O)n3n2)cc1,-0.2,19.0,-3.5,3.9,29.1*,4183,85.3*,60.5*,
COc1ccc(C(=O)C2CCN(S(=O)(=O)c3ccc4c(c3)OCCO4)CC2)cc1,0.5,-1.2,-2.8,-5.0,-0.7,11295,/,/,
COc1ccc(-c2cc(C)no2)cc1S(=O)(=O)N1CCCN(Cc2ccc(F)cc2)C1,4.1,0.0,2.4,2.1,-0.7,5217,/,/,
CC(CCc1ccco1)NC(=O)c1cc2c(-c3ccccc3F)nn(C)c2s1 (stereo unspecified),-1.2,-0.5,-4.3,-0.6,12.0,5647,/,/,
Fc1ccc(NC2=NCCS2)cc1Cl,-0.5,-3.4,-4.0,-14.7,0.8,2698,/,/,
CC(C)=CC(=O)O[C@@H]1Cc2cc3ccc(=O)oc3cc2OC1(C)C,-0.7,18.7,-6.2,-7.9,34.1*,2889,+,+,
COc1cc(/C=N/NC(=O)c2cc(-c3cccc(Br)c3)nc3ccccc23)cc(OC)c1O,/,23.9,/,/,2.0,/,/,/,
CC(=O)N1CCN(C(c2ccccc2)c2ccccc2)CC1,-2.2,/,2.8,/,3.4,/,/,/,
CCOC(=O)c1cc(-c2ccc(OC(F)F)cc2)nc2nc(SC)[nH]c(=O)c12,0.9,29.0,0.9,-0.4,72.1*,2558,101.2*,87.9*,
CSc1ccccc1C(=O)Nc1cccc([N+](=O)[O-])c1,-0.4,1.9,-1.6,1.7,1.8,4563,/,/,
c1ccc(CN2CCN(CCCNc3ccc4nnc(-c5ccccc5)n4n3)CC2)cc1,-0.9,1.9,-9.7,-19.3,0.5,7353,/,/,
COc1cc2sc(-c3ccc(S(C)(=O)=O)cc3)c(C(=O)NCCCCO)c2cc1OC,0.0,31.0*,2.2,-1.5,45.9*,4159,45.8*,30.5*,
COCCCNC(=O)c1ccc2nc3ccccc3c(=O)n2c1,1.9,12.8,1.5,3.8,65.9*,9459,121.4*,106.0*,
O=C(COC(=O)/C=C/c1ccccc1)NCC1CCCO1 (stereo unspecified),-0.6,-8.6,0.4,-1.5,-0.7,4448,/,/,
Cc1ccc(C(=O)N(CC(=O)NC2CCCCC2)c2ccccc2C)s1,-0.5,3.3,0.1,-3.6,1.6,8342,/,/,
CCCOP(=O)(OCCC)c1nc(-c2ccccc2)oc1NCc1ccccc1,-1.5,12.4,-2.3,-0.6,57.0*,2396,0.6,-1.1,
SMILES,BoNT A protease,GDH-TPI counter-1,Anthrax LF inh2,BoNT F protease,FBA Mtb inh,Autofluor counter,Mtb FBA inh conf,GDH-TPI counter-2,others
S=C(c1ccc(-c2ccc(Br)cc2)o1)N1CCCCC1,-0.3,0.0,-3.2,-1.6,59.1*,3913,7.3,-1.6,
CCCCc1c(O)n2c(nc3ccccc32)[nH]c1=O,-0.2,-0.4,-0.6,6.3,-11.9,5298,/,/,
CCCN1CCN(C(=O)Cn2nc(C)n3c(cc4c(OC)cccc43)c2=O)CC1,-1.7,-2.6,1.0,-0.9,86.5*,5811,168.9*,112.9*,
Cn1nnnc1Sc1ncnc2scc(-c3ccc(F)cc3)c12,1.1,6.4,0.4,9.1,2.4,4631,/,/,
CC1=CC=CC2=NC(=O)CC(C)(C(=O)N(CC(=O)NC3CCCC3)c3ccccc3C)N12 (stereo unspecified),0.0,4.3,2.2,-1.3,110.1*,3769,121.0*,95.3*,
Nc1ccccc1-c1nc2ccccc2s1,3.1,6.2,-1.2,-1.1,51.2*,3215,196.8*,146.8*,
N#Cc1c(-c2ccc(Br)cc2)cc(-c2cccnc2)nc1N,1.0,10.0,-2.0,10.8,28.8*,2120,16.6,2.7,GDH-TPI dose=>10
COc1ccc2cc(C(=O)C3CCCN(C(=O)c4snnc4C)C3)ccc2c1 (stereo unspecified),-0.1,5.1,-6.2,-4.9,108.3*,4468,136.0*,116.7*,
COc1ccc2cc(C(=O)C3CCCN(C(=O)c4cc5nc(C)cc(C)n5n4)C3)ccc2c1 (stereo unspecified),-1.4,6.1,4.8,-7.6,75.1*,5530,97.5*,86.9*,
CCCc1cc(CCC)n2nc(N)nc2n1,0.4,4.9,-3.3,-4.8,31.9*,2797,+,178.8*,
CC1CCN(S(=O)(=O)c2ccc3c(c2)CC(C)N3C(=O)C2CCC2)CC1 (stereo unspecified),/,-1.7,/,/,1.5,/,/,/,
Cc1cc(=O)oc2cc(OCC(=O)Nc3ccc(S(=O)(=O)N(C)C)cc3)ccc12,-0.9,4.9,-8.1,-5.3,29.2*,4507,101.4*,63.6*,
CCCCn1nnnc1C(c1ccccc1)N1CCN(C(=O)C2CCCO2)CC1 (stereo unspecified),0.1,/,-4.3,-1.5,/,5749,/,/,
Cc1cc2ncn(/N=C/c3ccc4c(c3)OCO4)c2cc1C,0.2,7.6,-1.9,-0.9,1.5,4766,/,/,
COc1ccc(C2Nc3ccccc3C(=O)N2NC(C)=O)cc1OC (stereo unspecified),-0.3,-1.9,-3.0,0.0,36.1*,3956,35.8*,26.2*,
Fc1ccc2[nH]c3c(Cl)ncnc3c2c1,-0.3,0.3,-4.1,0.1,40.2*,4718,163.7*,157.9*,
Cn1cc(/C=C2\SC(=S)N(N3CCOCC3)C2=O)c2ccccc21,?,8.7,-17.6,?,0.8,3973,/,/,
COc1cccc(-c2c(C(=O)O)cc(O)c3ccc(OC)cc23)c1,-0.4,18.5,4.1,-4.8,34.1*,4102,5.6,1.0,
